Compound activity deposited in PubChem BioAssay by National Center for Advancing Translational Sciences (NCATS).
TDP1 inh = inhibitors of human tyrosyl-DNA phosphodiesterase TDP1; AID 485290; Q9NUW8; Potency, µM (doses to about 130 µM), for the others: at the top dose activity change, negative = inhibition, hits mostly inhibitors; recombinant TDP1, AlphaScreen DNA substrate cleavage; hit rate 0.28% among 350,000; note: nearly all actives have a fitted effect of over 40% in size
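Here, a 5' biotin and 3' phosphotyrosine-FITC DNA oligonucleotide reports Tdp1 activity: intact substrate bridges AlphaScreen beads, while cleavage leaves a 3' phosphate and drops signal. All incubations at room temperature.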
VP16 counter = Gal4-VP16 reporter inhibition counter-screen | Drosophila S2 Gal4-VP16 UAS-luciferase, luminescence, 20 h | Potency, µM (doses to about 53.6 µM), inactives show at the top dose activity, negative = inhibition, usual class: inhibitors | hit rate 3.5% among 310,000 | AID 2546;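 note: Gal4-VP16 expression switched on by copper sulfate through the metallothionein promoter; nearly all actives have a fitted effect of over 50% in size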
RORgamma inh = ROR gamma (mouse) transcription inhibition; Potency, µM (top dose mostly 53.6 µM), for inactives: top-dose activity change, negative = inhibition, most hits filed as inhibitors; P51450; hit rate 5.4% among 310,000; Drosophila S2 Gal4-RORgamma UAS-luciferase reporter, 20 h; note: nearly all actives have a fitted effect of over 60% in size
Target sequence (P51450 whole entry, looked up, the tested form may be a part): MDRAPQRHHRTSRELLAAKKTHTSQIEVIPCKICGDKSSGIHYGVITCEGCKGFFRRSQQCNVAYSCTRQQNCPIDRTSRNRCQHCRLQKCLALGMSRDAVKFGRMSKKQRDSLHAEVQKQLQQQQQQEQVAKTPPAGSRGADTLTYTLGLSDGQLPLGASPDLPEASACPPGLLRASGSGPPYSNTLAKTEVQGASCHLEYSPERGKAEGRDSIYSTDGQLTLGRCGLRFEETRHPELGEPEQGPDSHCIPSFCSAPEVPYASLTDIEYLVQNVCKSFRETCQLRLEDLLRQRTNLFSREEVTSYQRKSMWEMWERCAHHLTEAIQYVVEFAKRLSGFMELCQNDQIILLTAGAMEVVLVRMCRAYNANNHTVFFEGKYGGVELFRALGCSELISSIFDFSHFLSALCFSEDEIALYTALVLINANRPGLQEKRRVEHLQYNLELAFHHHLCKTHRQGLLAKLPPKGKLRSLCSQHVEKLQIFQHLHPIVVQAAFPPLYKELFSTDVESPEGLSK
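Using a luciferase readout, inhibitors were identified by reduced reporter activity in Drosophila cells coexpressing a copper-inducible Gal4–ROR gamma fusion and UAS-driven Photinus luciferase, incubated 20 hr after 700 uM copper sulfate.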
TDP1 cell CPT = growth inhibition of DT40 Tdp1-/-;hTDP1 cells with camptothecin (screen for TDP1 inhibitors); chicken DT40 Tdp1-/-;hTDP1 cells + 20 nM CPT, ATP luminescence, 48 h; AID 686979; hit rate 12% among 420,000; Potency, µM (titrated, usually from 46.2 µM), for inactives: at the highest dose activity change, negative = growth inhibition, usual class: inhibitors; note: nearly all actives have a fitted effect of over 55% in size
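Chicken DT40 Tdp1-/- cells stably complemented with human TDP1 were seeded at 400 cells/well in medium containing 20 nM camptothecin, exposed to pin-transferred compounds, and grown at 37 °C for at least 48 hr. Viability was read as ATP luminescence.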
DT40 TDP1 no CPT = qHTS for Inhibitors of human tyrosyl-DNA phosphodiesterase 1 (TDP1): qHTS in cells in absence of CPT | DT40 Tdp1-/- hTDP1 cells, no CPT, ATP luminescence, 48 h | hit rate 15% among 420,000 | Potency, µM (doses to about 46.2 µM), without a hit: at the top dose activity change, negative = growth inhibition, usual class: inhibitors; note: nearly all actives have a fitted effect of over 55% in size
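Camptothecin absent (DMSO only). Human TDP1-complemented DT40 knockout cells, 400 cells/well, 37 °C for minimum 48 hr; ATP measured via CellTiter-Glo, 30 min dark incubation, luminescence.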
Starred values were filed as active, the others as inactive; ? = inconclusive; nt = not tested or not shown; [ ] = dose if it differs, or a comment. Only some compounds are listed: those with a hit (about 19% of all), similar ones and a draw of the others. Calls come from the whole dose curve; as a rule, active = well fitted curve in the direction sought with a large enough effect; inconclusive = small, poorly fitted or top-dose-only effect, or another doubt; inactive = no such curve, though single readings can be large; an effect the other way counts as inactive or inconclusive. % is set by controls: 0 for no effect and ±100 for the full control effect; potency is the fitted concentration of half-maximal effect.

SMILES | TDP1 inh | VP16 counter | RORgamma inh | TDP1 cell CPT | DT40 TDP1 no CPT
CCOc1ccccc1N1CCN(CC(=O)Nc2nccs2)CC1 | nt | nt | nt | -18% | -18%
CCOC(=O)C(C(=O)N(C)C)c1ncc(C(F)(F)F)cc1Cl (configuration not stated) | 3% | -3% | -1% | 2% | -16%
COc1ccc(-c2c(C)nn(-c3ccccc3)c2N)cc1OC | 2% | 0% | 38% | -6% | -26%
O=C(N/N=C/c1ccc[nH]1)c1ccc(Cl)cc1 | 1% | 10µM* | 3.2µM* | -1% | -22%
Cc1noc(C)c1S(=O)(=O)N1CCCC1C(=O)NC(C)(C)C (configuration not stated) | 4% | 14% | -28% | 13% | -2%
C[C@@H](NCCCn1ccc(NC(=O)OCc2ccccc2)nc1=O)c1cccc2ccccc12 | nt | nt | nt | ? | 16µM*
O=C(CN1C(=O)c2cccc3cccc1c23)Nc1ccc(S(=O)(=O)N2CCOCC2)cc1 | 2% | -8% | 0% | -15% | -17%
CCCc1nc(SC2CCCC2)c2c(=O)n(C)c(=O)n(C)c2n1 | 5% | 10% | -6% | 23µM* | 23µM*
COc1ccc(C2CC(c3ccccc3)=NN2C(=O)CN2CCN(Cc3ccccc3)CC2)cc1 (configuration not stated) | 5% | -6% | ? | ? | 26µM*
CC(C)NC(=O)OC1CC2CC1[C@H]1CCCCN1C2=O (some centres not stated) | nt | nt | nt | 4% | -9%
O=C1/C(=C/c2cccnc2)CCC/C1=C\c1cccnc1 | 3% | 2.5µM* | 1.3µM* | 2.1µM* | 2.1µM*
CCOC(=O)c1cccc(NC(=O)C2CCCN(c3nnc(C)c4c(C)n(-c5ccccc5)nc34)C2)c1 (configuration not stated) | -3% | nt | nt | 13µM* | 9.2µM*
O=C(O)c1ccc(N/N=C/c2cc3cc4c(cc3nc2Cl)OCCO4)cc1 | nt | 4µM* | 2.5µM* | ? | ?
CN1C2C=C3C(C#N)=C(N)C(C#N)(C#N)C(c4ccc(Br)cc4)C3C1CC2 (configuration not stated) | 10%[56.1 µM] | -5% | ? | ? | 21µM*
Cc1ccc(-c2nc(CN3CCCCC3c3cccc(F)c3)c(C)o2)o1 (configuration not stated) | 4% | 8% | ? | ? | ?
Cc1cnc(CN(C)C(=O)C2CCC(=O)N(CCc3ccccc3)C2)[nH]1 (configuration not stated) | 2% | -4% | -12% | 5% | 1%
COc1cccc(C(=O)NCC2(c3ccccc3)CCCC2)c1OC | nt | -7% | 12% | 18µM* | 9.2µM*
COc1ccc(Cc2nc3ccc(C(=O)NCc4cc(C)no4)cc3o2)cc1OC | 2% | ? | ? | ? | ?
CN(C)S(=O)(=O)c1ccc2nnn(OCC(=O)NC34CC5CC(CC(C5)C3)C4)c2c1 | 5% | -7% | 13% | ? | 26µM*
Cc1ccccc1-c1nc(-c2ccc(NC(=O)c3cccs3)cc2)no1 | -2% | 0% | -8% | 23µM* | ?
CC1CCCN(C(=O)CCNS(=O)(=O)c2ccc3c(c2)oc(=O)n3C)C1 (configuration not stated) | 3% | -1% | -2% | -2% | 19%
COc1cc(C(C)=O)ccc1O | nt | nt | nt | -1% | ?
CCCCOc1ccc(C(=O)NCC(c2ccc(Cl)cc2)N2CCOCC2)cc1 (configuration not stated) | -2% | nt | nt | 15µM* | 21µM*
CCOc1ccc(N2CC(C(=O)NCCCN3CCOCC3)CC2=O)cc1 (configuration not stated) | 1% | -6% | 6% | 13% | 11%
C#CCN1C=CC(=O)[C@@H](OC(=O)Nc2ccc(Cl)cc2)[C@H]1c1ccccc1Br | nt | nt | nt | 21µM* | 23µM*
SMILES | TDP1 inh | VP16 counter | RORgamma inh | TDP1 cell CPT | DT40 TDP1 no CPT
CCn1c(-c2ccc(C(C)(C)C)cc2)n[nH]c1=S | 6% | 3.2µM* | ? | 15µM* | 8.2µM*
CCc1ncnc2cc(OC)c(OC)cc12 | 6% | -1% | 1% | ? | -27%
CCC(=O)c1ccc(OCC(=O)Nc2nc(-c3cccnc3)cs2)cc1 | nt | nt | nt | -14% | ?
Cc1sc2ccccc2[n+]1C | nt | nt | nt | 4µM* | 3.2µM*
C[C@H](O)[C@@H]1CN2CCc3c([nH]c4ccc(-c5ccc6c(c5)OCO6)cc34)[C@@H]2C[C@@H]1N(C)C(=O)Nc1cc(Cl)cc(Cl)c1 | nt | nt | nt | 4.1µM* | 3.3µM*
O=C(NC1CCN(Cc2ccccc2)CC1)c1ccccc1NS(=O)(=O)c1ccc(F)cc1 | 0% | nt | nt | ? | ?
Cc1nn(C2CCS(=O)(=O)C2)c(Cl)c1/C=C/C(=O)OCC(=O)c1cc(C)n(-c2ccc(F)cc2)c1C (configuration not stated) | 0% | 2% | 44% | 21µM* | 16µM*
Cc1ccnc2ccccc12 | nt | nt | nt | 2% | -2%
Cc1c(C)c2c(OCC(=O)Nc3cccnc3)cc3c(c2oc1=O)CCC(C)(C)O3 | nt | -3% | 1% | -19% | -25%
C=CCNCCCCOc1cccc(Br)c1 | 6% | -3% | -4% | -6% | -22%
CC(=O)Oc1ccc(Cn2c(C)c(C(=O)NCc3ccc4c(c3)OCCO4)sc2=O)cc1 | nt | nt | nt | ? | 16µM*
Oc1ccccc1/C=N/n1cnn(Cc2ccccc2Cl)c1=S | 1% | ? | -15%[10 µM] | ? | ?
COC(=O)c1[nH]c2ccc(C)cc2c1NC(=O)CN1CCN(c2ccc(F)cc2)CC1 | 7% | 13µM* | -43% | 11µM* | 16µM*
COC(=O)c1cc(S(=O)(=O)N2CCN(c3ccc(F)cc3)CC2)c[nH]1 | 1% | -19% | -21% | -29% | -21%
COc1cccc(C(=O)NC2CCCc3c2cnn3-c2cc(C)cc(C)c2)c1 (configuration not stated) | 5% | 12% | 16% | ? | ?
CNC(=S)NNC(=O)c1sccc1OCc1cccc(C(F)(F)F)c1 | 2% | -9% | ? | ? | -16%
COc1cc(Nc2c3c(nc4ccccc24)CCC3)cc(OC)c1OC | nt | 2% | -1% | 1.8µM* | 2.1µM*
O=C1CC(c2ccccc2)Cc2[nH]c(=O)c(-c3nc(-c4cccc(Cl)c4)cs3)cc21 (configuration not stated) | 3% | nt | nt | 5.2µM* | 5.2µM*
CN(C)CCCN(C(=O)c1ccc(Br)s1)c1nc2cc3c(cc2s1)OCCO3 | nt | nt | nt | 29µM* | ?
CCC(C)c1ccc(OCCn2cc(/C=N/NC(=O)CSc3nnc(C)s3)c3ccccc32)cc1 (configuration not stated) | 5% | 22µM* | ? | ? | ?
COCCNc1nc(NCCOC)c2sc(-c3ccccc3)cc2n1 | nt | nt | nt | 26µM* | 26µM*
C=CCn1c(SCC(=O)N2CCN(c3ccc(F)cc3)CC2)nnc1-c1cccs1 | 3% | 1% | 25% | -7% | -20%
